Screening results deposited in PubChem by NMMLSC.
The list is not random: actives were taken first. Their share in the collection is about 1.2%.
Avidin bead fluor – compound fluoresces at 488/530 nm on avidin beads | compound fluorescence 488/530 nm, flow cytometry; active compounds read high | fluorescence (KMESF) at 10 µM | 220,000 compounds, 0.38% hits; in the data active = fluorescence above about 47
GSH fluor – compound fluoresces at 488/530 nm on GSH beads | GSH beads flow cytometry, compound fluorescence 488/530 nm; active compounds read high | fluorescence (KMESF) at 10 µM | 190,000 compounds, 0.25% hits; in the data active = fluorescence above about 89;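 note: glutathione beads carrying GST-tagged Bcl family fusion proteins plus one bare bead set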
RGS4-Gao reg – human RGS4-Galphao interaction regulation | AID 1415 | Multiplexed bead flow cytometry, RGS4-Galphao binding; actives lie on both sides | binding response (% of control), % at 10 µM | P09471 | 220,000 compounds, 0.33% hits; in the data active = binding response below about 49% or above about 150%; inactive = in between;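 note: fluorescent Galphao activated with aluminum fluoride binding bead-coupled RGS4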
RGS7-Gao reg – modulates binding of RGS7 to human Galphao; Multiplexed bead flow cytometry; actives lie on both sides; binding response (% of control), % at 10 µM; 220,000 compounds, 0.35% hits; AID 1439; in the data active = binding response below about 49% or above about 150%; inconclusive = no clear call, values can overlap the other calls; inactive = in between;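 note: fluorescent Galphao held in activated GDP-AlF4 state binding bead-coupled RGS7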
RGS16-Gao HTS – regulators of human RGS16-Galphao interaction; O15492+P09471; 220,000 compounds, 0.38% hits; binding response (% of control), % at 10 µM; bead-based flow cytometry RGS16-Galphao binding, fluorescence; actives lie on both sides;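 note: Galphao activated by GDP with aluminum fluoride before binding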
RGS8-Gao – regulators of human RGS8-Galphao interaction | response (percent of control binding), % at 10 µM | P09471 | 220,000 compounds, 0.34% hits | multiplexed bead flow cytometry, RGS8-Galphao binding; actives lie on both sides; in the data active = response below about 60% or above about 140%; inactive = in between;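 note: Galphao activated as the GDP aluminium fluoride complex binding bead-coupled RGS8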
RGS4-Gao HTS – regulators of human RGS4-Galphao interaction. RGS4–Galpha-o binding response, % at 10 µM. 1,600 compounds, 99% hits. multiplexed bead flow cytometry, RGS–Galpha-o binding. shares compounds with RGS16-Gao HTS;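 note: fluorescently labeled Galpha-o bound to GDP with aluminium fluoride binding biotinylated RGS beads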
Biotin-avidin – interferes with biotinylated probe binding to avidin beads. streptavidin beads, fluorescein-biotin binding, flow cytometry. inhibition, % at 10 µM. 1,700 tested, under 10 active. shares compounds with RGS16-Gao HTS. AID 1783;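 active = inhibition above 50%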;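 note: median green fluorescence of gated singlet beads compared with DMSO control wells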
RGS8-Gao single – RGS8-Galphao interaction regulation, single point confirmation. shares compounds with RGS16-Gao HTS. bead-based flow cytometry RGS8-Galphao binding, fluorescence; actives lie on both sides. binding response (% of control), % at 10 µM. 1,700 compounds, 3% hits. AID 1836; in the data active = binding response below about 72% or above about 130%; inactive = in between;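 note: Galphao activated as GDP AlF4 complex before binding bead RGS8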
RGS7-Gao confirm – confirmation of regulators of human RGS7-Galphao interaction; 1,700 compounds, 7.8% hits; response (percent of control binding), % at 10 µM; shares compounds with RGS16-Gao HTS; AID 1837; bead-based flow cytometry RGS7-Galphao binding; actives lie on both sides; in the data active = response below about 75% or above about 130%; inactive = in between;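 note: fluorescent Galphao activated with GDP and aluminum fluoride binding bead-coupled RGS7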
RGS16-Gao single – confirmation of regulators of human RGS16-Galphao interaction | shares compounds with RGS16-Gao HTS | response (% of control binding), % at 10 µM | 1,700 compounds, 4% hits | AID 1838 | bead-based flow cytometry, RGS16-Galphao binding; actives lie on both sides; in the data active = response below about 74% or above about 130%; inactive = in between;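 note: Galphao activated as the GDP aluminium fluoride complex binding bead-coupled RGS16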
RGS4-Gao single – confirmation of regulators of human RGS4-Galphao interaction; shares compounds with RGS16-Gao HTS; RGS4-Galphao binding, multiplexed bead flow cytometry; actives lie on both sides; binding response (% of control), % at 10 µM; 1,700 compounds, 4% hits; AID 1840; in the data active = binding response below about 74% or above about 130%; inactive = in between
RGS19-Gao single – confirmation of regulators of human RGS19-Galphao interaction | shares compounds with RGS16-Gao HTS | bead-based flow cytometry RGS19-Galphao binding; actives lie on both sides | response (percent of control binding), % at 10 µM | 1,700 compounds, 5% hits | AID 1841; in the data active = response below about 50% or above about 160%; inactive = in between
Target sequence (P09471 whole entry, looked up): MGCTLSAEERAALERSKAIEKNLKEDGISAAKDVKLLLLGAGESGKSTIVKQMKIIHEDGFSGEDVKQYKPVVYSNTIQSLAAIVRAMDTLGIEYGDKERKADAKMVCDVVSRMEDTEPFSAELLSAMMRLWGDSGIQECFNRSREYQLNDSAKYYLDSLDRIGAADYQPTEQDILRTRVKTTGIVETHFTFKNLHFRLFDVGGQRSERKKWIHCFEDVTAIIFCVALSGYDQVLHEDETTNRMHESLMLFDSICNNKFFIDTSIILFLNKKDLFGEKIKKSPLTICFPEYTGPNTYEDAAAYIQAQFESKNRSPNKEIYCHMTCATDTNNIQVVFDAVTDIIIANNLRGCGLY
Target sequence (P49795 whole entry, looked up): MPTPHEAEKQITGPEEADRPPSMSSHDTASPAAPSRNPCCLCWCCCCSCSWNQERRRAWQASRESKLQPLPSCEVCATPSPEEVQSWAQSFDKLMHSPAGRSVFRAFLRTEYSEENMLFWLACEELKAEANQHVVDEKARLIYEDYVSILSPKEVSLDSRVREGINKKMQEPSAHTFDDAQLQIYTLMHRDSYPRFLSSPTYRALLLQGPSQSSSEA
Hits are given with their value; i = inactive; ? = inconclusive; nt = no result shown; [ ] = another dose, or the depositor's remark. Unless noted, the rule behind the calls is not given here.

SMILES	Avidin bead fluor	GSH fluor	RGS4-Gao reg	RGS7-Gao reg	RGS16-Gao HTS	RGS8-Gao	RGS4-Gao HTS	Biotin-avidin	RGS8-Gao single	RGS7-Gao confirm	RGS16-Gao single	RGS4-Gao single	RGS19-Gao single
COc1ccc(OC)c2c1C(=O)C(Cl)=C(Cl)C2=O	i	nt	i	?	-14.4	44.7	57.6	nt	nt	nt	nt	nt	nt
Cc1cc(C)c2c(N)c(C(=O)NC3CCCC3)sc2n1	i	i	i	i	i	142[activator]	113	i	i	73	i	i	i
Cc1ccc(C(=O)Nc2ccccc2NC(=O)c2ccc(C)o2)o1	i	240	i	i	i	60	55	i	i	i	i	i	i
CN(C)c1ccc(/C=C/C(=O)c2cccc(Br)c2)cc1	i	i	i	i	i	i	nt	nt	nt	nt	nt	nt	nt
Cc1cc(C)c(S(=O)(=O)Nc2ccc(O)cc2)c(C)c1	i	i	i	i	i	141.2[activator]	126.2	i	i	i	i	i	i
O=C(c1ccc(C(=O)N2CCCCCC2)cc1)N1CCCCCC1	i	i	i	i	i	i	nt	nt	nt	nt	nt	nt	nt
CCN(CC)c1ccc(N2C(=O)/C(=C\c3cccs3)SC2=S)cc1	nt	i	nt	nt	nt	nt	nt	i	i	i	i	i	i
Cc1ccc(C2C3=C(CC(C)(C)CC3=O)Nc3onc(C)c32)cc1 (stereo not drawn)	nt	i	i	i	i	nt	nt	i	i	i	i	i	i
Cc1cc2cc3c(cc2nc1SCC(=O)Nc1nc(C)c(C)s1)OCO3	i	i	164[activator]	i	i	i	nt	i	i	i	i	i	i
CSCCC(NC(=O)C1CCCCC1)c1nc2ccccc2[nH]1 (stereo not drawn)	nt	nt	i	nt	nt	nt	nt	i	i	i	i	i	i
Cc1csc(NC(=O)CSc2nnc(CCNC(=O)c3ccc(Cl)c(Cl)c3)n2C)n1	nt	i	nt	nt	nt	nt	nt	i	i	i	i	i	i
CC1=C(C(=O)NCc2ccccc2)C(c2cccs2)n2ncnc2N1 (stereo not drawn)	i	i	i	i	-63	i	69	i	i	i	i	i	i
Cc1cc(Nc2ccccc2)c2c([N+](=O)[O-])ccc(C)c2n1	i	i	i	i	i	i	nt	nt	nt	nt	nt	nt	nt
O=C(Nc1ccc2c(c1)OCCO2)c1coc2ccccc2c1=O	i	i	i	i	i	i	nt	nt	nt	nt	nt	nt	nt
COc1ccc(-c2nnc(SCC(=O)Nc3cc(F)ccc3C)o2)cc1	116	i	i	184.6[activator]	i	i	120.1	nt	nt	nt	nt	nt	nt
CCC(=O)N1CCN(c2ccc(NC(=O)c3ccc4c(c3)OCCO4)cc2)CC1	i	i	i	i	i	i	nt	nt	nt	nt	nt	nt	nt
N#C/C(=C\c1ccc(N2CCOCC2)o1)C(=O)Nc1ccc(O)cc1	i	i	i	i	i	i	nt	nt	nt	nt	nt	nt	nt
Nc1ccc(-c2nc3ccc(N)cc3o2)cc1	i	i	i	1.9	i	47.0	50.5	i	i	i	i	i	i
